# Screening results from PubChem.
# Most compounds without a hit are left out; they make up all but 12% or so of the library.
# Sfp PPTase inh = blocks B. subtilis Sfp PPTase activity; Biochemical Sfp PPTase activity, qHTS; Potency, µM, without a hit: largest response in the series, negative = inhibition, actives largely listed as inhibitors; actives 3.5% (n = 310,000);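 also: the enzyme is Sfp with the accession as filed and its product quenches rhodamine fluorescence; 0% = enzyme reaction without inhibitor and -100% = no enzyme wells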
#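 Sfp 15 nM + cpd, 15 min RT; start w/ rhodamine-CoA 5 uM, BHQ-2-YbbR 12.5 uM (final); 50 mM Hepes pH 7.6, 10 mM MgCl2, 0.01% NP-40, 0.01% BSA; read 525/598 nm at 0 and 30 min.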
# G9a block = inhibitors of human histone lysine methyltransferase G9a; Q96KQ7; G9a H3K9 monomethylation, AlphaScreen, 2 h; Potency, µM (titrated, usually from 102 µM), for the others: at the highest dose activity, negative = inhibition, actives largely listed as inhibitors; actives 8.8% (n = 350,000); AID 504332; also: % is scaled to controls: 0 for no effect and ±100 for the full control effect; nearly all actives have a fitted effect of over 75% in size
# Target sequence (Q96KQ7 913-1193 limits assumed): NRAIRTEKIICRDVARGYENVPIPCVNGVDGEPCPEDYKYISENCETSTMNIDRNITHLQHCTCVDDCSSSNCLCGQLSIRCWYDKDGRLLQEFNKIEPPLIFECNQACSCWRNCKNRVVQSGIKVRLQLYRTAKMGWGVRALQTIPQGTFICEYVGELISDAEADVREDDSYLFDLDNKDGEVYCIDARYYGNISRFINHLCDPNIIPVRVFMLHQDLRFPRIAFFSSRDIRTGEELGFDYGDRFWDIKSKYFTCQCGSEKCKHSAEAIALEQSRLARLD
#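 Using a bead-based AlphaScreen, monomethylated H3K9 product from 2 h room-temperature reactions (G9a 20 nM, peptide 500 nM, SAM 20 uM) was detected with 0.5 ug/mL rabbit anti-H3K9me1 antibody.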
# JMJD2A Tudor = JMJD2A Tudor domain (human) inhibition. O75164. AlphaScreen JMJD2A-Tudor / H3K4me3 peptide binding. Potency, µM (doses to about 114 µM), inactives show at the highest dose activity change, negative = inhibition, hits mostly inhibitors. actives 4.4% (n = 390,000). AID 504339; also: % is scaled to controls: 0 for no effect and ±100 for the full control effect; nearly all actives have a fitted effect of over 50% in size
# BAZ2B block = blocks human BAZ2B. AlphaScreen BAZ2B-H3K14Ac peptide displacement. Potency, µM (highest dose often 114 µM), for the others: at the highest dose activity change, negative = inhibition, hits mostly inhibitors. actives 4.4% (n = 360,000); also: % is scaled to controls: 0 for no effect and ±100 for the full control effect; nearly all actives have a fitted effect of over 60% in size
#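 In this displacement format the biotinylated H3(5-23) peptide acetylated at Lys14 serves as ligand at 50 nM, with BAZ2B at 50 nM in PBS pH 7.4 containing 0.01% Tween-20. Donor and acceptor beads are 10 ug/mL final.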
# HP1b binding inh = inhibitors of HP1-beta chromodomain binding to methylated histone tails | Potency, µM (series often up to 114 µM), without a hit: at the highest dose activity change, negative = inhibition, hits mostly inhibitors | P83916 | actives 0.56% (n = 390,000) | AlphaScreen HP1-beta / biotin-H3K9me3 peptide binding; also: nearly all actives have a fitted effect of over 70% in size
# Target sequence (P83916 whole entry, looked up): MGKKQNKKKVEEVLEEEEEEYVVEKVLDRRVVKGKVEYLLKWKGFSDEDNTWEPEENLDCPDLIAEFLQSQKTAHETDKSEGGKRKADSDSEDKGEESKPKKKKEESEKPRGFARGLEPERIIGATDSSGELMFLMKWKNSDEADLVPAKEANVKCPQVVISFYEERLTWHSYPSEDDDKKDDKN
#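 HP1-beta protein (50 nM final) preincubated 30 min at room temperature with biotinylated H3(1-18)K9me3 peptide (50 nM) in PBS pH 7.4, 0.01% Tween-20, then compound added for 30 min. AlphaScreen streptavidin donor/nickel chelate acceptor beads (10 ug/mL final), 30 min dark, luminescence read.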
# * marks the source's active call; other numbers are inactive results; ? = inconclusive; . = no result given; [ ] = dose if it differs, or a comment. Calls follow the shape of the dose curve; as a rule, active = well fitted curve in the direction sought with a large enough effect; inconclusive = small, poorly fitted or top-dose-only effect, or another doubt; inactive = no such curve, though single readings can be large; an effect the other way counts as inactive or inconclusive. Potency is read from the fitted curve at half-maximal effect.
SMILES,Sfp PPTase inh,G9a block,JMJD2A Tudor,BAZ2B block,HP1b binding inh
O=C(c1cnccn1)N1CCC[C@@]2(CCN(c3cccc(-c4ccccc4)c3)C2)C1,-26%,0%[12.7 µM],.,.,.
CCN(CC)S(=O)(=O)c1cccc(-c2csc(C)n2)c1,6%,-17%[59 µM],7%,0%,43%
O=C(/C=C\c1ccc(-c2ccccc2)o1)c1ccccc1,11µM*,10µM*,-32%,32µM*,?
O=C(NCCCO)Nc1ccc2nc(-c3ccco3)c(-c3ccco3)nc2c1,14µM*,1.8µM*,.,3.5µM*,.
O=C(O)c1ccc(CSc2nc(-c3ccc(Cl)cc3)cc(C(F)(F)F)n2)cc1,50µM*,-29%,?,?,29%
NNC1=N[C@H]2CS(=O)(=O)C[C@H]2S1,0%,9%[59 µM],8.9µM*,-5%,10%
Cc1cc2c3c([nH]c2cc1S(=O)(=O)NCc1ccc(CN2CCCCCC2)o1)CCCC3=O,2%,-23%,-28%,-13%[57.1 µM],23%
COC(=O)[C@]1(C)N[C@H](CN(C)C(=O)c2ccc(C)cc2)[C@@H]2C(=O)N(Cc3ccccc3)C(=O)[C@@H]21,.,.,-16%,.,42%
CC(C)N(C(=O)[C@H]1C[C@H](CC(=O)NCc2ccco2)C(=O)N2CCc3c([nH]c4cc(-c5ccco5)ccc34)[C@]12C)C(C)C,.,.,56µM*,.,?
O=[N+]([O-])c1ccc(C2CN=C(Nc3ccccc3)S2)cc1 (stereo unspecified),-3%,45µM*,-30%,?,0%
O=S(=O)(c1cccc2nonc12)N1CCCCC1,22%,11%,-14%,-16%,7%
O=C(COc1ccccc1F)Nc1ccc2nc(SCC(=O)N3CCCC3)sc2c1,.,2%[59 µM],-10%,-34%,50%
Cn1c(-[n+]2c(-c3ccccc3)cc(-c3ccccc3)cc2-c2ccccc2)nc2c([N+](=O)[O-])cccc21,-13%,10µM*,-29%,-29%,10%
COc1ccccc1-c1cc(C(=O)Nc2cc(OC)c(OC)c(OC)c2)no1,.,-23%[59 µM],-8%,-1%,41%
CCOC(=O)c1cc(C(=O)OCC)c(=O)[nH]c1C,?,24%,-10%,26%,14%
CCCc1c(C(=O)NNc2ccc(C)cc2)cnn1-c1ccccc1,11%,4.5µM*,?,?,-9%
COc1ccc(CCCc2n[nH]c(=S)n2C)cc1C,12%,11µM*,5.6µM*,-24%,?
CC(=O)Nc1cccc(NC(C)=O)n1,8%,-13%[59 µM],-9%,-1%,5%
C=CCNC(=S)NNC(=O)CSc1nc2ccccc2s1,5%,28µM*,-13%,-32%,33%
C=CCC1Cc2c(cccc2[N+](=O)[O-])C(CC=C)N1 (stereo unspecified),2%,50µM*,?,?,-3%
COc1ccccc1NC(=O)Cc1c(C(=O)O)[nH]c2ccc(Cl)cc12,.,-35%[59 µM],-30%,-9%,7%
Cc1ccc(SSc2cc(C)ccc2N)c(N)c1,.,?,7.9µM*,50µM*,14µM*
C[n+]1ccc(/C=C/c2ccccc2O)c2ccccc21,-6%,25µM*,?,?,-19%
Cc1cc(C(=O)Nc2ccc(C(C)C)cc2)c2c(C)nn(-c3ccccc3)c2n1,.,2%[59 µM],3%,14%[57.1 µM],58%
COC(=O)c1c(NC(NC(=O)C(C)(C)C)C(Cl)(Cl)Cl)sc2c1CCC2 (stereo unspecified),?,?,-22%,-19%,-6%
SMILES,Sfp PPTase inh,G9a block,JMJD2A Tudor,BAZ2B block,HP1b binding inh
O=C1/C(=C\c2ccc(O)cc2)SC(=S)N1c1cccnc1,-28%,32µM*,?,?,-12%
COc1cc2oc(=O)cc(-c3cccc(-c4ccc(C(C)=O)cc4)c3)c2c(OC)c1OC,-2%,26%[59 µM],.,.,.
Cc1n[nH]c(C)c1NC(=O)CN1CCN(S(=O)(=O)c2ccc(C(F)(F)F)cc2)CC1,.,.,4.5µM*,.,?
Nc1c(Cl)cc(C2=NCCn3c2c2ccc(C(F)(F)F)cc2[n+]3[O-])cc1Cl,.,?,4.5µM*,?,18%
CCC[C@@H](O)c1cc2cc(OC)c(OC)cc2c(=O)o1,.,-2%[0.501 µM],-19%,11%,18%
Cc1cc(C)n2c(SCC(=O)N(CC(C)C)c3c(N)n(CC(C)C)c(=O)[nH]c3=O)nnc2n1,?,18µM*,-12%,0%,26%
CCC(=O)NC(=S)NNC(=O)COc1ccc(Br)cc1,-12%,8.9µM*,-11%,-12%,23%
